The record followed here is PubChem BioAssay AID588347 (National Center for Advancing Translational Sciences (NCATS), 2011).

The list shows a part of the results. Records with an inconclusive call do not appear. The source made the active and inactive calls. The call rests on the fitted dose curve; in most records, active means well fitted inhibition curve with a large enough effect; inconclusive means small, poorly fitted or top-dose-only effect, or another doubt; inactive means no such curve, though single readings can be large or run the other way.

The target of this assay is Histone acetyltransferase KAT2A (Homo sapiens) (UniProt Q92830). The assay can be described thus: qHTS Assay for Inhibitors of GCN5L2: Hit confirmation. To be noted: GCN5L2 HAT, ThioGlo1 CoA fluorescence, 20 min. An excerpt: Histone acetyltransferase (HAT) enzymes transfer a […] group from acetyl-coenzyme A to the epsilon-amino group of conserved lysine residues of N-terminal histone tails. Acetylation results in charge neutralization of this positively charged amino acid, decreasing interactions with the […] backbone and making the DNA more accessible for transcription. HATs have been recognized as an emerging drug target for treatment of cancer, diabetes, asthma, chronic obstructive pulmonary disease, cardiac disease, and viral infection. Protein identified with HAT activity include the […] like 2 (GCN5L2, a.ka. Histone acetyltransferase KAT2A) which acetylates histone H3 at Lys9, 14, 18, 13, and to lesser extent histones H4 and H2B. This activates transcription of the gene by modulating chromatin structure and installing the acetyllysine recognition mark for bromodomain-containing coactivator proteins. A quantitative high throughput screen was developed to identify small molecule inhibitors. The assay is based on the principle that it measures formation of reduced CoA with the pro-fluorescent maleimide derivative ThioGlo1 that becomes fluorescent upon reaction with the free thiol of CoA. A large number of artifacts are expected in this primary screen, compounded by the assay format (fluorescent artifacts) and by the high top concentration tested for each substance. […] Yasgar, et al. Compound Management for Quantitative High-Throughput Screening. […] Inglese, et al. Quantitative high-throughput screening: a titration-based approach that efficiently identifies biological activities in large chemical libraries. […]
Chain of Histone acetyltransferase KAT2A (Homo sapiens) (Q92830 whole entry, looked up): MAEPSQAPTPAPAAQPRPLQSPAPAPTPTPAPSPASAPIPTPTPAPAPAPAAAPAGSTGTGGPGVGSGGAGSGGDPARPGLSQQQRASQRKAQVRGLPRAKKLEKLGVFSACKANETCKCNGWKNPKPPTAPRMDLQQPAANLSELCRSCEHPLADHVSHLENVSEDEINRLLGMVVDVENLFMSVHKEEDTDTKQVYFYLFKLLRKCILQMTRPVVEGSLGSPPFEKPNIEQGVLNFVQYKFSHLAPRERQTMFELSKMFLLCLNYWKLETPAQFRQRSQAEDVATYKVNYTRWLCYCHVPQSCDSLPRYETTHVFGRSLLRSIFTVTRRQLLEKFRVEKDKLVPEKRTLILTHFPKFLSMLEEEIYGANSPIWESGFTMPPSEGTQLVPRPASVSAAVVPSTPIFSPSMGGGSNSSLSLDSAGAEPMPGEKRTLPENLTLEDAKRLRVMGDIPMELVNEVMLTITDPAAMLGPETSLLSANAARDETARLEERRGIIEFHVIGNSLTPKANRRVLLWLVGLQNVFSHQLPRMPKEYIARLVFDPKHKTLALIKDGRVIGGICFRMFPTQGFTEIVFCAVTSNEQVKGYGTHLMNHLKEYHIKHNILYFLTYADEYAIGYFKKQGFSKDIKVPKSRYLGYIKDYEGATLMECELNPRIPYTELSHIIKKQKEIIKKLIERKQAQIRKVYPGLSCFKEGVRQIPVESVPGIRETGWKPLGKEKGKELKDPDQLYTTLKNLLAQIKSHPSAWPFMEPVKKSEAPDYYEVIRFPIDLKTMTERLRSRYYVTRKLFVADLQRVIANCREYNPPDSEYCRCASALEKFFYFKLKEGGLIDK
To each well of a 1,536w plate, 3ul of GCN5L2 (final concentration 20nM, in 50mM HEPES, 0.1mM EDTA (pH 7.5), 0.01% Tween-20 buffer) are added using a Kalypsys dispenser. […] Plates are read immediately on the ViewLux (PerkinElmer) (Ex340nm/Em540nm) for a 0 min read, incubated for 20 min at room temperature, and read again on the ViewLux with the same settings. The initial read was carried out to identify compounds that are potentially fluorescent.
On to `FC(F)(F)C1CCCN(c2nsc3ccccc23)C1` (stereo not drawn), for which the Potency was 2.89 µM (active).

For `CC1=C/C(=N\OS(=O)(=O)c2ccccc2)C=CC1=O`, the Potency was 10.2 µM (active).

Consider `O=c1[nH]c2ccccc2n2c(-c3ccccc3)nnc12`, for which the Potency was 6.46 µM (active).
